Shown are actives, neighbours in structure and some others; about 0.89% of the full set was active somewhere.
RPL19A TOR yeast – RPL19A-GFP expression modulators in yeast, primary screen, cell-based, S. cerevisiae, multiplex flow cytometry, MLPCN; S. cerevisiae RPL19A-GFP strain, 3 h; hits give low values; percent response vs DMSO, % at 10 µM; 330,000 tested, 0.3% active;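 active = percent response vs DMSO below 50%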;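 also: median channel GFP fluorescence of the barcoded RPL19A-GFP strain; ratio of sample median GFP to plate DMSO average so 100% = DMSO; lower means less RPL19A-GFP as with rapamycin TOR inhibition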
AGP1-GFP MLPCN – modulators of AGP1-GFP expression in yeast TOR pathway, primary screen, cell-based, multiplex flow cytometry, S. cerevisiae, MLPCN library | 3 h; GFP as percent of DMSO wells | 320,000 tested, 0.02% active | GFP response vs DMSO, % at 10 µM;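 active = GFP response relative to DMSO above a set limit, near screen average plus 3 SD, cut at about 150% in these data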;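 also: median GFP channel fluorescence of the gated AGP1 strain per well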
MEP2 TOR yeast – modulators of MEP2-GFP levels in yeast, primary screen, S. cerevisiae, multiplex flow cytometry, MLPCN library | S. cerevisiae MEP2-GFP strain, 3 h; 100% = DMSO control level | GFP response vs DMSO, % at 10 µM | 330,000 tested, 0.51% active | AID 2016, 2009;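 active = GFP response versus DMSO above a set limit, roughly screen mean plus 3 SD, cut at about 180% in these data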;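 also: median GFP fluorescence of the barcode-gated MEP2-GFP cells per well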
CIT2-GFP yeast – modulators of CIT2-GFP expression in yeast, primary screen, S. cerevisiae, GFP fusion, multiplex flow cytometry, MLPCN library | S. cerevisiae CIT2-GFP strain, 3 h; 100 means same as DMSO wells | 320,000 tested, 0.065% active | GFP response vs DMSO, % at 10 µM;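 active = GFP response relative to DMSO above a set limit, near the screen mean plus 3 SD, cut at about 150% in these data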;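 also: ratio of well median GFP fluorescence to mean of DMSO wells on the plate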
LAP4 TOR yeast – modulators of LAP4-GFP expression in yeast, primary screen, S. cerevisiae, multiplex flow cytometry, MLPCN library. GFP response vs DMSO, % at 10 µM. 3 h; median GFP as percent of DMSO wells. 320,000 tested, 0.34% active;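 active = GFP response vs DMSO above a set limit, about the screen mean plus 3 SD, cut at about 150% in these data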
LAP4-GFP pick2 – LAP4-GFP expression modulators in yeast, confirmation, cell-based, second cherry pick, flow cytometry; S. cerevisiae LAP4-GFP strain, 3 h; 590 tested, 20% active; GFP response vs DMSO, % at 10 µM; AID 2621, 2010; shares compounds with LAP4 TOR yeast;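 active = GFP signal as percent of the solvent control above about 150%, meaning raised reporter expression, limit read from the data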;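 also: ratio of well median GFP fluorescence to plate DMSO mean so 100% = DMSO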
MEP2-GFP pick2 – modulators of MEP2-GFP levels in yeast, confirmation, S. cerevisiae, flow cytometry GFP, second cherry picks | shares compounds with LAP4 TOR yeast | S. cerevisiae MEP2-GFP strain, 3 h | GFP response vs DMSO, % at 10 µM | 590 tested, 10% active | AID 2622, 2010;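 active = GFP signal above 150% of the solvent control wells, that is a rise of more than half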;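 also: median channel GFP fluorescence of all gated yeast cells per well; ratio of median GFP to plate DMSO average so 100% = DMSO level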
RPL19A-GFP pick2 – RPL19A-GFP modulators in TOR pathway yeast, confirmation, cell-based, S. cerevisiae, flow cytometry, second cherry pick; shares compounds with LAP4 TOR yeast; S. cerevisiae RPL19A-GFP strain, 3 h; hits give low values; 100% means same as DMSO wells; GFP response vs DMSO, % at 10 µM; 590 tested, 3% active;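 active = under 65% GFP response relative to DMSO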;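 also: median GFP channel fluorescence per well over the all cells gate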
CIT2 GFP CP2 – modulators of CIT2-GFP expression in yeast, confirmation, flow cytometry, second cherry pick, single plex. S. cerevisiae CIT2-GFP strain, 3 h; DMSO control wells read 100%. shares compounds with LAP4 TOR yeast. AID 2624, 2010. 590 tested, 8% active. GFP response vs DMSO, % at 10 µM;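 active = GFP response vs DMSO above about 150%, limit read from the data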;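 also: median green fluorescence per well over all gated yeast cells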
AGP1-GFP pick2 – AGP1-GFP expression modulators, hit retest, confirmation, cell-based, flow cytometry, S. cerevisiae, cherry pick set 2; percent response vs DMSO, % at 10 µM; AID 2643, 2010; 590 tested, under 10 active; shares compounds with LAP4 TOR yeast; S. cerevisiae AGP1-GFP strain, 3 h;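 active = over 150 percent of DMSO response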;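 also: median GFP channel fluorescence over all cells without mother daughter split; sample median GFP divided by mean DMSO control so 100% equals DMSO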
s288c autofluor – compound autofluorescence in yeast s288c, dose response, artefact control for yeast TOR pathway GFP screen, s288c strain | fluorescence change (kMESF span) at 33 µM | 610 tested, under 10 active | AID 2757, 2010 | S. cerevisiae s288c, 520 nm autofluorescence, flow cytometry, 3 h; hits give high values; zero means same as solvent-only cells | shares compounds with LAP4 TOR yeast;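 active = fluorescence span over the dose series, or activity score, above about 33, limit read from the data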
* hit, by the source's call; · = no result shown.

SMILES | RPL19A TOR yeast | AGP1-GFP MLPCN | MEP2 TOR yeast | CIT2-GFP yeast | LAP4 TOR yeast | s288c autofluor | others
CC[C@]1(c2ccccc2C)ON(c2ccccc2C(F)(F)F)C1=O | 94 | 98 | 95 | 103 | 104 | -0.1 | LAP4-GFP pick2=101;MEP2-GFP pick2=98;RPL19A-GFP pick2=104;CIT2 GFP CP2=107;AGP1-GFP pick2=98
COc1ccc(-c2[nH]ncc2CN2CCC(N3CCSCC3)CC2)cc1F | 90 | 97 | 96 | · | 96 | ·
Cc1ccccc1NC(=O)CC(=O)c1ccccc1 | 100 | 94 | 108 | 101 | 92 | · | LAP4-GFP pick2=105;MEP2-GFP pick2=111;RPL19A-GFP pick2=102;CIT2 GFP CP2=100;AGP1-GFP pick2=100
Cc1ccc(CNc2nc(N)c([N+](=O)[O-])c(Nc3ccc(F)cc3)n2)cc1 | 102 | 102 | 103 | 111 | 100 | ·
COc1ccccc1[C@]1(C)ON(c2ccccc2C(F)(F)F)C1=O | 92 | 87 | 89 | 89 | 156* | 0.3 | LAP4-GFP pick2=150*;MEP2-GFP pick2=110;RPL19A-GFP pick2=100;CIT2 GFP CP2=107;AGP1-GFP pick2=100
Cc1cccc(CN2C(=O)/C(=C\c3ccc(C(=O)NCCCN4CCN(C)CC4)cc3)Oc3ccccc32)c1 | 91 | 82 | 90 | 71 | 164* | · | LAP4-GFP pick2=135;MEP2-GFP pick2=105;RPL19A-GFP pick2=89;CIT2 GFP CP2=102;AGP1-GFP pick2=92
COC(=O)c1ccc(SCc2cnc(Cl)s2)cc1 | 89 | 88 | 100 | 91 | 86 | ·
COc1ccc(-c2[nH]c3ccccc3c2SCCNC(=O)c2ccccc2)cc1 | 66 | 140 | 662* | 148 | 217* | · | LAP4-GFP pick2=98;MEP2-GFP pick2=100;RPL19A-GFP pick2=100;CIT2 GFP CP2=97;AGP1-GFP pick2=100
CCCCC(=O)NC(=S)NNC(=O)CCc1ccccc1 | 101 | 102 | 109 | 109 | 150* | 0.4 | LAP4-GFP pick2=139;MEP2-GFP pick2=105;RPL19A-GFP pick2=104;CIT2 GFP CP2=123;AGP1-GFP pick2=97
CCOC(=O)c1c(C)[nH]c(C)c1C(=O)COC(=O)/C=C/c1ccco1 | 98 | 94 | 107 | 98 | 100 | ·
COc1cc(NCC(=O)Nc2cccc(S(=O)(=O)N3CCCCC3)c2)cc(OC)c1OC | 97 | 99 | 104 | 96 | 100 | ·
Cc1ccc([C@H]2C(C(=O)O)=CC[C@@H](c3ccc(C)cc3)N2S(=O)(=O)c2ccc(C)cc2)cc1 | 100 | 99 | 102 | 93 | 93 | ·
C/C(=N\NC(=O)c1ccncc1)c1cc2ccccc2oc1=O | 97 | 94 | 100 | 96 | 93 | ·
Cc1cccc(-c2noc(CN(C)C(=O)c3ccoc3C)n2)c1 | 106 | 102 | 108 | 103 | 103 | ·
CCCCCCCCC/C(=N\O)c1ccccn1 | 84 | 87 | 104 | 104 | 228* | -0.2
COc1ccc(C(c2c(C)[nH]n(C(N)=S)c2=O)C(C#N)C#N)cc1 (stereo not drawn) | 98 | 76 | 98 | 77 | 335* | 0.41
c1ccc(-c2n[nH]c(-c3ccccn3)n2)cc1 | 96 | 94 | 101 | 93 | 99 | ·
COCCNC(=O)Cc1c(C)c2c(cc(C)c3c(C(C)(C)C)coc32)oc1=O | 103 | 100 | 104 | 107 | 95 | ·

Bioassay records (PubChem BioAssay)
